Test results published in the supplement of paper PMC13380429.
Values without a mark were called inactive.

Tested on: Vero E6 infected with SARS-CoV-2
Assay: SARS-CoV-2 infection rate relative to infected DMSO; higher = more infection, active = 60 or less
Conditions: 24 h

SMILES	SARS-CoV-2 infection rate
O=C1NC(c2cccc([N+](=O)[O-])c2)=CCN1c1ccccc1O [icilin] (10 µM)	100%
Cc1onc(-c2c(Cl)cccc2Cl)c1C(=O)N[C@@H]1C(=O)N2[C@@H]1SC(C)(C)[C@@H]2C(=O)O [dicloxacillin] (10 µM)	115%
C[C@@H](N)Cc1c[nH]c2ccc(O)cc12 [alpha-methylserotonin] (10 µM)	97%
Cc1cc(NC(=O)Nc2ccc(N(C)C)cc2)c2cc(F)cc(F)c2n1 (10 µM)	99%
NC(=O)N1CCC(CC(=O)N2CCC([C@H]3c4ncc(Br)cc4CCc4cc(Cl)cc(Br)c43)CC2)CC1 [lonafarnib] (10 µM)	43.5% (active)
O=C(N[C@@H]1Cc2ccccc2N(C[C@@H](O)CO)C1=O)c1cc2cc(Cl)sc2[nH]1 (10 µM)	105%
COc1cccc(N2CCN(C3=Nc4c(F)cccc4[C@H](CC(=O)O)N3c3cc(C(F)(F)F)ccc3OC)CC2)c1 [letermovir] (10 µM)	109%
Cn1c(NC[C@@H](N)Cc2ccccc2)nc(-c2ccncc2)c(-c2ccc3ccccc3c2)c1=O (10 µM)	35% (active)
CCN(CCO)CCCOc1ccc2c(Nc3cc(CC(=O)Nc4cccc(F)c4)[nH]n3)ncnc2c1 [barasertib-HQPA] (10 µM)	112%
CC(=O)N[C@H]1[C@H]([C@H](O)[C@H](O)CO)OC(O)(C(=O)O)C[C@@H]1O (mixture of isomers) [aceneuramic-acid] (10 µM)	104%
